Source: PubChem (Sanford-Burnham Center for Chemical Genomics)
CYP2C19 inhib: blocks human cytochrome P450 2C19. AID 778. CYP2C19 Supersomes, luciferin-H EGE luminescence, 30 min. P33261. inhibition, % at 5 µM. actives 21% (n = 96,000);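 active = CYP2C19 inhibition above a set limit at 5 µM in the primary screen, cut at about 50% in these data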;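 also: plate controls were negative control wells for no effect and 2.5 mM tranylcypromine positive control for full effect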
Target sequence (P33261 whole entry, looked up): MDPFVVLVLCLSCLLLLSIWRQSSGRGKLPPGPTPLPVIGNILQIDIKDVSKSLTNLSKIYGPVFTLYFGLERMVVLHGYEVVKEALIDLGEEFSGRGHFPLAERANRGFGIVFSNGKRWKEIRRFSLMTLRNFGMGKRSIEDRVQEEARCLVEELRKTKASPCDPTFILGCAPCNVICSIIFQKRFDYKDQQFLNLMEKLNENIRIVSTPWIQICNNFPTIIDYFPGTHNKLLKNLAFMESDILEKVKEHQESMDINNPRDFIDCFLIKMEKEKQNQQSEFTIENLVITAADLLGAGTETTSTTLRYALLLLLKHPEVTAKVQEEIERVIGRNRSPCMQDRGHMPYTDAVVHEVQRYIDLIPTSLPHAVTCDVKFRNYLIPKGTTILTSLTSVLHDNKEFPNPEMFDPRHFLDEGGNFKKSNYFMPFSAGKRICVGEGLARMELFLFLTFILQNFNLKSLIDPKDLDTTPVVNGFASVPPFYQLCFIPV
Mac1 fbg enh: increases human CD11b/CD18 adhesion to fibrinogen. activation, % at 10 µM. actives 0.07% (n = 93,000). K562 CD11b/CD18 adhesion to fibrinogen, ATPlite luminescence. P05107+P11215;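 active = 10 µM primary screen giving 50% or more activity, confirmed by 40% or more on retest at that dose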
Mac1 fbg inh: blocks human CD11b/CD18 adhesion to fibrinogen. P05107+P11215. K562 CD11b/CD18 adhesion to fibrinogen, ATPlite luminescence; Mn2+ added to activate the integrin. inhibition, % at 10 µM. actives 0.54% (n = 93,000);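 active = primary inhibition of 50% or more at 10 µM, then 40% or more on retest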
CYP2C19 act: activators of human cytochrome P450 2C19; P33261; recombinant CYP2C19, luciferin-H EGE luminescence; active compounds read high; 0 = fully inhibited enzyme, 1 = untreated enzyme; activation factor at 5 µM; 96,000 tested, under 10 active;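 active = activation factor of at least 2 at 5 µM in the primary screen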;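 also: 0 = wells with 2.5 mM tranylcypromine and 1 = vehicle-only wells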
CYP2C9 activ: activators of human CYP2C9; P11712; recombinant CYP2C9, luciferin-H conversion, luminescence; active compounds read high; factor 1 = untreated enzyme, 0 = blocked; actives 1.4% (n = 96,000); AID 1024; activation factor at 5 µM;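 active = activation factor of 2 or more for CYP2C9 at a 5 µM dose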;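 also: 0 = sulfaphenazole-blocked wells and 1 = vehicle-only wells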
CYP2C9 inh: human CYP2C9 inhibition. actives 20% (n = 96,000). AID 777. inhibition, % at 5 µM. CYP2C9 Supersomes, luciferin-H conversion, luminescence;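 active = blocking of liver enzyme CYP2C9 beyond about 50% at 5 µM, limit read from the data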
* marks the source's active call; other numbers are inactive results; nt = no result given. Sampled rows, rich in hits. Any-hit rate of the full collection: about 28%.

SMILES | CYP2C19 inhib | Mac1 fbg enh | Mac1 fbg inh | CYP2C19 act | CYP2C9 activ | CYP2C9 inh
CC1(C)Cc2c(sc3nc(-c4ccccc4Cl)n(N)c(=O)c23)CO1 | -6.0 | -8.0 | 11.5 | 1.1 | 1.2 | -15.6
O=C(c1ccccc1F)N1CCN=C1SCc1cccnc1 | 82.5* | -5.5 | 1.6 | 0.2 | 0.5 | 49.6
Cc1ccc(NC(=O)C2CCCN(S(=O)(=O)c3cnc[nH]3)C2)c(Br)c1 (centres undefined) | 92.9* | -2.5 | 5.2 | 0.1 | 0.1 | 95.0*
COc1ccc(-c2nnc(CSc3nc4ccccc4c(=O)n3CC(C)C)o2)cc1OC | 91.8* | 0.5 | 23.9 | 0.1 | 0 | 96.6*
CCCCn1c(N)c(C(=S)NC(=O)CC(C)(C)C)c(=O)n(C)c1=O | nt | 6.1 | 4.1 | nt | nt | nt
O=C(NCc1cccc(F)c1)C1CCN(S(=O)(=O)Cc2ccccc2)CC1 | 12.2 | -1.8 | -0.6 | 0.9 | 1 | -2.0
COc1ccc2c(c1)CCc1c(C(=O)NCc3ccc(F)cc3)noc1-2 | -16.5 | -0.8 | -2.3 | 1.2 | 1 | 0.1
CC(=O)Nc1ccc(-c2nc3c(C)cccc3[nH]2)cc1 | 15.3 | 9.6 | -46.5 | 0.8 | 0.9 | 8.4
COc1ccc(C(=O)/C=C/c2ccccc2C(F)(F)F)cc1 | 14.7 | 6.2 | -12.3 | 0.9 | 1.9 | -90.0
CC(C)N(Cc1nc(-c2ccc(Cl)cc2)no1)C(=O)CCCN1C(=O)c2ccccc2C1=O | 88.0* | 2.9 | 3.6 | 0.1 | 0.1 | 86.5*
O=c1[nH][nH]c(C(F)(F)F)c1C=NCc1ccc(Cl)cc1 | 58.1* | 0.3 | -0.4 | 0.4 | 0.8 | 18.3
CC1=NN(C(=O)Cc2ccccc2)C(O)(c2cccnc2)C1 (centres undefined) | 3.8 | -3.9 | 11.8 | 1 | 1.1 | -9.8
Cc1ccc(S(=O)(=O)N(C)CC(=O)NC2CC(C)(C)NC(C)(C)C2)cc1 | -16.6 | 0.0 | 2.1 | 1.2 | 1.2 | -17.5
CCSc1nc(C2CC2)cc(-c2cccs2)c1C#N | 68.5* | 0.6 | 6.2 | 0.3 | 0.6 | 40.7
Cc1cccc(OCC(=O)Nc2ccc3c(c2)OCO3)c1C | 29.2 | 4.8 | 4.3 | 0.7 | 1.6 | -55.6
CCOCCCN(C(=O)c1ccco1)C(C(=O)NC1CCCC1)c1cccc(OC)c1OC (centres undefined) | 28.5 | -4.8 | -8.2 | 0.7 | 0.6 | 36.7
CCNc1ccc(C(=O)OCC)cc1NC(=O)c1cc(S(=O)(=O)N2CCOCC2)ccc1C | 88.1* | 3.1 | 3.7 | 0.1 | 0.5 | 53.5*
CCC(=O)Nc1ccc(NC(=O)CSc2nnnn2C(C)C)cc1 | -1.8 | -0.4 | -35.8 | 1 | 0.3 | 67.6*
Cc1nc(S(=O)(=O)c2cccc(Cl)c2)nc2c1CCC2 | 9.7 | nt | nt | 0.9 | 2.7* | -173.1
CC(=O)c1c(C)[nH]c(C(=O)OCC(=O)NCCc2ccc(Cl)cc2)c1C | 87.0* | 0.0 | -21.1 | 0.1 | 0.1 | 87.3*
Cc1cc(C)cc(N(CC(=O)NCc2ccc3c(c2)OCO3)C(=O)CCC(=O)Nc2ccccn2)c1 | 57.7* | 0.2 | -13.1 | 0.4 | 0.5 | 49.3
COc1ccc(S(=O)(=O)N2CCC(C(=O)NCCC3=CCCCC3)CC2)cc1C | 37.8 | -2.5 | -0.4 | 0.6 | 0.9 | 8.9
O=c1c(Cc2ccc(Cl)cc2Cl)c(O)ccn1Cc1ccc(Cl)cc1 | 54.5* | -8.3 | 97.0 | 0.5 | 0.9 | 12.7
O=C(NCCSc1c[nH]c2ccccc12)c1ccco1 | 18.6 | -2.1 | -7.7 | 0.8 | 0.4 | 61.7*
CS(=O)(=O)N(CC(=O)Nc1cccnc1)c1ccc2c(c1)OCCO2 | 8.4 | -2.0 | -3.9 | 0.9 | 0.9 | 6.2
SMILES | CYP2C19 inhib | Mac1 fbg enh | Mac1 fbg inh | CYP2C19 act | CYP2C9 activ | CYP2C9 inh
Cc1ccc2nc(NC(=O)C(NS(=O)(=O)c3cccc4nsnc34)C(C)C)sc2c1 (centres undefined) | 22.7 | -7.3 | 11.5 | 0.8 | 0.2 | 76.6*
O=C(Nc1cccc(Cl)c1)N1CCCC1 | -0.1 | 0.5 | 1.5 | 1 | 1.1 | -14.7
Cc1cc(C)c(OCCCCCNCCO)c(C)c1 | 24.3 | -2.0 | 4.6 | 0.8 | 0.1 | 86.9*
CC1=CC(C)(C)N(S(=O)(=O)c2ccc(F)cc2)c2ccccc21 | 58.3* | -0.9 | 18.6 | 0.4 | 0.5 | 46.1
COc1cc(OC)cc(C(=O)Nc2cccc(C(C)=O)c2)c1 | 70.8* | 1.8 | 1.2 | 0.3 | 0.2 | 76.5*
Cc1ccc(S(=O)(=O)N2CCCC2)cc1C(=O)O | -22.3 | -2.4 | 9.1 | 1.2 | 1 | 3.0
COc1ccc(C2(CNC(=O)c3ccc(OCC(C)C)cc3)CCOCC2)cc1 | nt | -2.0 | -10.5 | nt | nt | nt
Cc1ccc(-n2nnnc2SCC(N)=O)c(C)c1 | 8.0 | 0.8 | 0.6 | 0.9 | 1.1 | -5.5
O=C(Nc1ccc2c(c1)OCCO2)C1CCCN(S(=O)(=O)c2cccnc2)C1 (centres undefined) | -1.2 | -0.9 | -1.1 | 1 | 0.9 | 7.1
